Among all 300,000 compounds or so, about 1,200 (0.4%) were called active. The full list was thinned out, with actives kept by preference. A number with no mark means an inactive call. Rule as the data show it: active = activity change below about -75% (passing the limit was not always enough); inconclusive = no clear call, values can overlap the other calls.

This assay in a line: Vibrio harveyi AI-2 quorum sensing modulators, primary screen, JMH597 strain, luminescence/OD600 ratio (AID 2094).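 Also: luminescence divided by OD600 gain over 9 h not by final OD600 alone.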 To be noted: Vibrio harveyi JMH597 AI-2 luminescence/OD600 ratio, 9 h; at 7.5 µM; stronger effect = lower value; 0 = neutral-control median; strain lacks LuxN and CqsS sensors.
Regarding `COc1ccc(C(=O)NNC(=S)NC(=O)c2ccccc2[N+](=O)[O-])cc1`, the activity change was 34.4%. The value for `COc1cc(C(=S)NCc2ccccc2)cc(Br)c1O` was -79.9% (active); that for `Cc1cccc(OCCC(=O)Nc2ccccc2C(N)=O)c1` was 11.3%.

As to `Cc1nnc(N/N=C/c2ccccn2)[nH]c1=O`, the activity change was -29.7%.

Take `COc1cccc(CNC(=O)CCCC(=O)Nc2cccc([N+](=O)[O-])c2)c1`: the activity change was 33.3%. In the case of `O=C(NC(=S)NC1CCCCC1)c1ccc(Cl)cc1`, the activity change is 6.82%. `Cn1c(N)c(C(=O)COC(=O)C23CC4CC(CC(C4)C2)C3)c(=O)n(C)c1=O`: the activity change was 12.7%. The result for `C/C=C/C(=O)OCc1csc(CC(=O)Nc2ccccc2C)n1` reads 48.5%. The value for `Cc1ccsc1C(=O)OCC(=O)c1cc2ccccc2o1` was -88.1% (active). The result for `CC(=O)N1c2ccc(S(=O)(=O)N3CCC(C(=O)NC4CCCC(C)C4C)CC3)cc2CC1C` (stereo not drawn) reads 26.4%.

Regarding `CCN(CC(=O)NCc1cccs1)C(=O)c1cccc(S(=O)(=O)Nc2ccccc2OC)c1`, the activity change was 5.29%. Turning to `CCc1ccccc1NC(=O)CCOc1ccccc1`, the activity change was 24.5%. For the compound `CCc1ccc(S(=O)(=O)N/N=C\c2ccc([N+](=O)[O-])o2)cc1`, the activity change was 28.2%. The result for `Cc1ccc(OCc2cc(C(=O)N(C)CCc3ccccc3)no2)cc1C` reads 36%; that for `CC(OC(=O)CNS(=O)(=O)/C=C/c1ccccc1)C(=O)Nc1ccc(S(=O)(=O)N2CCCC2)cc1` (stereo not drawn), 11.2%. As to `N/C(=N\OC(=O)CCc1ccccc1)c1cccnc1`, the activity change was -85.7% (active).

In the case of `CCOC(=O)N1CCN(S(=O)(=O)c2ccc(Br)cc2)CC1`, the activity change is 14.3%. On to `CCN1C(=NCCc2cccnc2)N[C@@H](c2ccccc2)C(C(=O)OC)=C1C`, for which the activity change is 8.09%. The value for `O=C1C2CCCN2C(=O)N1CCCCN1CCN(c2cccc(C(F)(F)F)c2)CC1` (stereo not drawn) was 12.2%. Take `S=C(NCc1ccc(Cl)cc1)NC1CCCCC1`: the activity change was -86.1% (active). As to `O=C(/C=C/c1ccc([N+](=O)[O-])o1)NNC(=O)c1ccc(F)cc1`, the activity change was -90.7% (active).

For the compound `N#CCSc1nc(-c2ccccc2)nc2ccc(F)cc12`, the activity change was 12.5%. The value for `COc1cccc(NC(=O)NCCN2CCCCC2)c1` was 8.92%; that for `CC(C)c1ccc(/C=C/C(=O)NNC(=O)c2cccnc2)cc1` was 5.1%. The result for `COc1ccc(-c2cc(C(=O)N(C)CC(=O)Nc3ccccc3Cl)c3ccccc3n2)cc1OC` reads 20%; that for `Cc1cc(-c2ccccc2)nc(N2CCC(C(=O)NC34CC5CC(CC(C5)C3)C4)CC2)n1`, 31.5%; that for `O=C(O)c1ccc(N/N=C/c2cn(-c3ccccc3)nc2-c2cccs2)cc1`, -83.5% (active). The value for `O=C(NC(=S)Nc1ccccc1C(=O)O)c1ccc(-c2ccc(Br)cc2)o1` was 9.83%.

Values taken from PubChem BioAssay AID2094 (Broad Institute, 2009).
